Most compounds without a hit are left out; they make up all but 10% or so of the library.
ALDH1A1 block – inhibitors of human aldehyde dehydrogenase 1A1; AID 1030; Purified ALDH1A1, NADH fluorescence, propionaldehyde substrate; Potency, µM (highest dose often 75.3 µM), hits mostly inhibitors; P00352; 220,000 compounds, 7.3% hits
Target sequence (P00352 whole entry, looked up): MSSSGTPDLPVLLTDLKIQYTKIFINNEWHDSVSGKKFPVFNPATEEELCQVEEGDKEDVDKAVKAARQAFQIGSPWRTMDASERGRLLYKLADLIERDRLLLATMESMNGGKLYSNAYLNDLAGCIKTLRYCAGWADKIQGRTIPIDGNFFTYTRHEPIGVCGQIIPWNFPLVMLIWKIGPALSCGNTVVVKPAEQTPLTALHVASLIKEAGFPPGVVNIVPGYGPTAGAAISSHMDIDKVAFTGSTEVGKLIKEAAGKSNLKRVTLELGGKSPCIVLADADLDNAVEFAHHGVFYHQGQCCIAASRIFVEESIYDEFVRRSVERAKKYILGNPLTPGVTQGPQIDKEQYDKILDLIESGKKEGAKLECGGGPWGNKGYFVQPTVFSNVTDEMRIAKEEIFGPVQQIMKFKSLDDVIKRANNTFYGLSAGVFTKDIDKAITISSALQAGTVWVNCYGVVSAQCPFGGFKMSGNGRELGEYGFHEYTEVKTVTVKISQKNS
Lamin A splicing – modulators of lamin A splicing; 200,000 compounds, 0.01% hits; Potency, µM (doses to about 46.1 µM), hits mostly inhibitors; HeLa LMNA splicing GFP/RFP minigene ratio, 48 h; AID 1487; active means well fitted inhibition curve with a large enough effect in the signal ratio, with a control signal flat, not every such curve was filed as active; inconclusive means small, poorly fitted or top-dose-only effect, or effect the other way, or a change in a side signal; the % refers to the signal ratio
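Read-out is the ratio of GFP to DsRed2 object intensity, acquired by 488 nm laser-scanning cytometry on HeLa lamin A-EGFP minigene reporter cells. Compound incubation 48 hrs at 37 °C in Opti-MEM with 2% FBS; DMSO 0.5% final.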
ALOX12 inhib – blocks human 12-lipoxygenase activity | P18054 | purified 12-hLO, xylenol orange hydroperoxide absorbance | Potency, µM (titrated, usually from 57.1 µM), actives largely listed as inhibitors | 150,000 compounds, 0.12% hits; active means well fitted inhibition curve with a large enough effect; inconclusive means small, poorly fitted or top-dose-only effect; further: nearly all actives have a fitted effect of over 55% in size
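Hydroperoxide output read as Fe(III)-xylenol orange absorbance, 573-to-405 nm ratio, after 30 min reaction with 40 uM arachidonic acid. Enzyme: 150 nM purified human 12hLO, 15 min compound preincubation; 25 mM Hepes pH 7.0, room temperature.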
PNC inhibitor – inhibitors of perinucleolar compartment assembly. activity change (PNC), negative = inhibition, % at 10 µM. 140,000 compounds, 3.1% hits. AID 2417. PC3M PTB-GFP, PNC prevalence imaging, 16 h; active compounds read low;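 active means readout at or below -70, meaning at least 70% loss of cells showing the perinucleolar compartment, a nuclear body marking cancer cells; inconclusive means readout between -30 and a set limit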
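Read-out is percentage of cells bearing a perinucleolar compartment, from automated 20x imaging of fixed, Hoechst-stained PC3M PTB-GFP cells. Cells were seeded 4 h, then exposed 16 h to compound (23 nl of library stock) in duplicate plates.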
HPGD block – inhibitors of human 15-hydroxyprostaglandin dehydrogenase (HPGD); P15428; purified HPGD, NADH fluorescence kinetic, PGE2 substrate; Potency, µM, most hits filed as inhibitors; 150,000 compounds, 4.3% hits; AID 894
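NADH formation kinetics: reaction with 30 uM PGE2 and 1 mM NAD+ (final), 20 nM enzyme, Tris-HCl pH 8 with Tween 20, after 15 min compound preincubation at room temperature. Fluorescence change, last versus first of five reads.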
A number is an active result; . = inactive; ? = inconclusive; / = not tested or not shown; [ ] = dose if it differs, or a comment. Unless noted, the call rests on the fitted dose curve; in most records, active means well fitted inhibition curve with a large enough effect (not every such curve was filed as active); inconclusive means small, poorly fitted or top-dose-only effect, or another doubt; inactive means no such curve, though single readings can be large or run the other way.

SMILES	ALDH1A1 block	Lamin A splicing	ALOX12 inhib	PNC inhibitor	HPGD block
COc1ccccc1CNc1ncncc1-c1ccccc1OC	.	?	/	/	/
NC(=S)Nc1cc2ccccc2c2ccccc12	0.4µM	?	?	?	.
COc1ccc(NCC(=O)N/N=C/c2c(C)nn(Cc3ccccc3)c2Cl)cc1	16µM	?	.	.	?
Cc1ccccc1-n1nnnc1SCc1csc(-c2ccccc2)n1	7.9µM	.	.	.	.
COCC(C)NC(C(=O)Nc1ccc(C)c(Cl)c1)c1ccccc1 (configuration not stated)	?	.	.	.	.
O=C(O)CNc1nc(-c2ccccc2)c2cc([N+](=O)[O-])ccc2n1	18µM	.	.	.	.
C=CCn1c(SCC(=O)N2CCCCC2)nc(O)cc1=O	.	.	.	.	0.32µM
CC(C)(C)NC(=O)C(c1cccnc1)N(C(=O)c1csnn1)c1ccccc1 (configuration not stated)	.	/	/	/	/
O=C(NCC(c1cccnc1)N1CCc2ccccc21)c1ccc(F)c(F)c1 (configuration not stated)	/	.	/	/	/
COc1cccc(Cn2c(=O)c(C)nc3cnc(Nc4ccccc4)nc32)c1	.	?	/	/	/
CC(/C=C/c1ccco1)=N\NC(=O)COc1ccc(C)c(C)c1	3.5µM	/	/	/	/
COc1ccc(OC)c(C2CC(=O)N3CN(c4ccc(C)c(Cl)c4)CSC3=C2C#N)c1 (configuration not stated)	7.9µM	.	.	.	?
CC(C)(C)c1nc(SCC(=O)NCc2ccco2)c2ccccc2n1	?	?	.	.	.
Cc1nc2c(C(=O)NCCC(C)C)cnn2c(C)c1Cc1c(F)cccc1Cl	/	.	/	/	/
CCS(=O)(=O)Nc1ccc(Cc2ccncc2)cc1	.	.	.	?	1.3µM
O=C(N/N=C/c1ccco1)c1cc(Br)ccc1OCc1ccccc1	?	.	.	.	?
Cc1sc(-n2c(C)ccc2C)c(C#N)c1C	22µM	.	.	.	18µM
O=C(NCc1cccs1)C1CCN(C(=O)N2CCOc3ccc(Cl)cc32)CC1	/	.	/	/	/
CCC(C)NC(=O)CSc1nnc(-c2c[nH]c3ccccc23)o1 (configuration not stated)	.	.[9.22 µM]	/	/	/
CCOC(=O)c1c(C)[nH]c(CCC(=O)NC(C)c2ccccc2)c1C (configuration not stated)	/	.	/	/	/
CCNc1oc(COc2cccc(C)c2)nc1C#N	.	.	.	.	.
O=C1c2ccccc2-c2n[nH]c3cccc1c23	3.16µM	?	.	/	.
O=P(O)(O)C(O)(Cc1cccnc1)P(=O)(O)O	/	.	/	/	/
Cc1ccc(C2Oc3ccccc3C3=C2C(c2cccs2)n2ncnc2N3)cc1 (configuration not stated)	11.2µM	?	.	.	.
O=C(Nc1nc(-c2ccccn2)cs1)c1ccccc1-n1cnnn1	10µM	/	/	/	/
SMILES	ALDH1A1 block	Lamin A splicing	ALOX12 inhib	PNC inhibitor	HPGD block
CCCCC[C@H](O)/C=C/C=C\C=C\C=C\[C@@H](O)[C@@H](O)CCCC(=O)O	.	/	.	/	.
Cc1ccc(C2C3=C(CC(C)(C)CC3=O)Nc3n[nH]c(C)c32)cc1 (configuration not stated)	?	.	.	?	?
COc1ccccc1NS(=O)(=O)c1cc(N)ccc1N1CCCCC1	3.16µM	/	/	/	/
COc1ccc(C(=O)N2CCC[C@@]3(CCN(Cc4ccncc4)C3)C2)cc1	28µM	/	.	/	35µM
CC(/C=C/c1ccco1)=N\NC(=O)CNc1ccc2ccccc2c1	7.9µM	.	/	/	/
NC(N)=NCCCC(NC(=O)C(N)Cc1ccc(O)cc1)C(=O)O (configuration not stated)	.	/	.	/	.
COC(=O)c1ccccc1NC(=O)Cc1nc(-c2ccccc2)sc1-c1ccc(C)cc1	10µM	?	.	.	.
COC(C(=O)NC1CC1)c1ccccc1 (configuration not stated)	.	.	.	-113.8	.
Cc1nc2cnc(N3CCNCC3)nc2n(CCC#N)c1=O	?	/	.	/	?
CCCCC(=O)Nc1c(C)cc(C)cc1Cl	.	.	.	?	35µM
CC(=O)c1ccc(NC(=O)C2CC(=O)N(Cc3ccccc3)C2)cc1 (configuration not stated)	14.1µM	?	.	.	.
CCc1sc(-c2c(C#N)c(N)nc3c2CCCCCC3)cc1[N+](=O)[O-]	.	.	.	.	.
CCOC(=O)c1c(N)nn(C(=O)CC)c1-c1ccccc1	.	.	.	-100	.
